Source: PubChem BioAssay AID463173 (ICCB-Longwood Screening Facility, Harvard Medical School, 2010)
The whole screen tested about 52,000 compounds, of which about 1,700 (3.3%) were called active. The entries come from a sample that favours actives as a whole. Values without a mark were called inactive. Cut-off read from the data, not from the text of the source: active = survival mostly below about 52% (no sharp cut-off); inactive = mostly above about 56%.

These compounds were tested on Wild type (assay: S. aureus survival, RN4220 and DeltatarO strains – OD600, teichoic acid synthesis inhibitors, primary screen (AID 463173)). Conditions: S. aureus RN4220 wild type/DeltatarO growth, OD600, 18 h, hits give low values, screened at 18.75 µg/mL (by protocol).
`COC(=O)c1cc2oc3ccccc3c2n1Cc1cccc(C)c1` was tested, and the survival was 3% (active).
`Cc1cccc(-c2nc(S(=O)(=O)c3ccc(Cl)cc3)c(N3CCCCCC3)o2)c1` gave a survival of 41%.
`COc1ccccc1CNC(=O)CCC1N=C2c3ccccc3N=C(SCc3ccc(Cl)cc3)N2C1=O` (centres undefined) was tested, and the survival was 0% (active).
`Cc1cc(=O)n2nc(N(C)CC(=O)NCc3ccc(Cl)cc3)sc2n1` showed a survival of 85%.
For `Cc1ccc(Cl)cc1N1CCN(C(=O)c2c(C)oc3ncnc(N4CCCCC4)c23)CC1`, the survival was -6% (active).
For `Cc1ccnc(NC(c2ccccc2F)c2ccc3cccnc3c2O)c1` (centres undefined), the survival was -8% (active).
`COc1ccc(N2CCN(c3ncnc4c3nc3n4CCCCC3)CC2)cc1` showed a survival of 73%.
Compound `O=C(CCn1cnc2onc(-c3ccc(F)cc3)c2c1=O)N1CCN(c2ccc(F)cc2)CC1` has a survival of 98%.
`CCOc1ccccc1NC(=O)C(NS(=O)(=O)c1ccc2c(c1)CCC(=O)N2)c1ccccc1` (centres undefined) was tested, and the survival was 76%.
Compound `CCCS(=O)(=O)c1ncc(Cl)c(C(=O)N(Cc2ccccc2)Cc2ccco2)n1` has a survival of 44%.
In the case of `CCCCCSc1nc2sc3c(c2c(=O)n1-c1ccccc1)CCN(C(C)=O)C3`, the survival is reported as 58%.
Compound `COC(=O)CSc1ncc2c(n1)-c1ccccc1N(Cc1cccc(F)c1)S2(=O)=O` has a survival of 70%.
For `CCC(C)c1ccc(OCC(=O)Nc2cccc(-c3nc4ncccc4o3)c2)cc1` (centres undefined), the survival was 6% (active).
With `Cc1ccccc1Cc1c(C)nc2c(-c3ccccc3)c(C)[nH]n2c1=O` the survival was -13% (active).
`O=C(Nc1sc2c(c1C(=O)N1CCCCC1)CCCC2)c1ccccc1Cl` gave a survival of 75%.
With `CC(=O)Nc1ccccc1-c1nc2cc(C#N)c(C#N)cc2[nH]c1=O` the survival was 108%.
With `Cc1cccc(N2CCN(C(=O)c3cccn4c(=O)c5cc(Cl)ccc5nc34)CC2C)c1` (centres undefined) the survival was 65%.
`Cc1oc2ncnc(N3CCOCC3)c2c1C(=O)N1CCN(c2cccc(C(F)(F)F)c2)CC1` was tested, and the survival was -6% (active).
For `O=C(CN1C(=O)C(c2ccc(F)cc2)=NC12CCCCCC2)Nc1ccc(F)c(Cl)c1`, the survival was 76%.
For `CN(C)c1ccc(CNC(=O)C2CCN(S(=O)(=O)c3cn(C)cn3)CC2)cc1`, the survival was -2% (active).
In the case of `CCOc1ccccc1NC(=O)Cn1c(=O)n(-c2ccccc2)c(=O)c2c1c1cc(C)ccc1n2C`, the survival is reported as 84%.
With `COc1ccc(F)cc1S(=O)(=O)Nc1cccc(-c2ccc(N3CCC(C)CC3)nn2)c1` the survival was 129%.
Work on `COc1cc(CNc2ccc3c(c2)ncn3C(C)C)cc(OC)c1OC` yielded a survival of 66%.
With `CCc1ccc(-n2c(SCc3ccccc3F)nc3[nH]ncc3c2=O)cc1` the survival was 93%.
Compound `COc1ccc(OCC(=O)OCc2cc(=O)n3nc(-c4cccs4)sc3n2)cc1` has a survival of 87%.
`COc1ccccc1C(=O)NCCSc1c(C)[nH]c2ccccc12` was tested, and the survival was 52%.
`CCOc1ccc(CCNC(=O)c2cn(-c3cccc(OC)c3)c(=O)c3ccccc23)cc1` gave a survival of 87%.
With `COc1ccc(CNC(=O)C2CCCCN2S(=O)(=O)c2ccc(F)cc2)cc1` (centres undefined) the survival was 87%.
`COc1cccc(NC(=O)CSc2nc3ccccc3nc2N2CCOCC2)c1` showed a survival of 67%.
With `COc1ccccc1CNC(=O)c1ccc2c(c1)N(Cc1cccc(Cl)c1)C(=O)c1ccccc1S2(=O)=O` the survival was 10% (active).
`COc1ccc(NC(=O)Nc2cccc(-c3cn4cccnc4n3)c2)cc1` was tested, and the survival was 77%.
For `Cc1cc(C)cc(N(CC(=O)Nc2c(C)cc(C)cc2C)S(=O)(=O)c2c(C)nn(C)c2C)c1`, the survival was -6% (active).
With `CC(C)CN(CCCNC(=O)c1cc(=O)[nH]c2ccc(S(=O)(=O)N3CCCCCC3)cc12)CC(C)C` the survival was 68%.
For `COCCCn1c(SCC(=O)NCc2ccccc2)nc2c(sc3ccccc32)c1=O`, the survival was 72%.
With `COc1ccccc1C(=O)Nc1cccc(C(=O)OCc2cc(=O)n3ccsc3n2)c1` the survival was -6% (active).
`O=C(Nc1sc2c(c1C(=O)Nc1cccc(Cl)c1)CCCC2)c1cccs1` gave a survival of 140%.
`Cc1cn(C)c(CC(=O)N2CCN(c3ccc(F)cc3)CC2)c1C(=O)O` was tested, and the survival was 133%.
`Cc1ccc2c(c1)C(c1ccccc1)N(C(=O)c1ccc(S(=O)(=O)N3CCCCC3)cc1)CC(=O)N2` (centres undefined) was tested, and the survival was 86%.
In the case of `COc1ccc2c(c1)c1c(c(=O)n(-c3ccc(C)cc3)c(=O)n1CC(=O)NCc1ccc(C)cc1)n2C`, the survival is reported as 70%.
`CCCCNC(=O)CSc1nc2cc3c(cc2c(=O)n1CCCC(=O)NCCc1ccc(OC)c(OC)c1)OCO3` showed a survival of 129%.
Compound `COc1ccc(Nc2c(-c3ccco3)nc3cccc(C)n23)cc1` has a survival of 97%.
In the case of `Cc1ccc(CNC(=O)CSCc2nc(-c3ccc(Cl)cc3)oc2C)cc1`, the survival is reported as 88%.
Compound `CC(C)N(C(=O)Cn1nnc2ccccc21)C(C(=O)NCc1ccco1)c1ccccc1` (centres undefined) has a survival of 101%.
Work on `CSc1cccc(NC(=O)c2cccc(N3CCCS3(=O)=O)c2)c1` yielded a survival of 115%.
For `COCCNC(=O)CSc1nc(-c2ccc(C)cc2)nc2c1c(=O)n(C)c(=O)n2C`, the survival was 77%.
Compound `CC1CCCCN1CCCNC(=O)c1cc(Sc2ccc(Cl)cc2)nc2ccccc12` (centres undefined) has a survival of 78%.
In the case of `CCOc1ccc(-c2cn3c(n2)sc2cc(C(=O)NCCCN(CC)CC)ccc23)cc1`, the survival is reported as 2% (active).
Work on `CCOc1ccc(NC(=O)c2c(Nc3ccccc3C)sc(C(=O)c3ccccc3)c2N)cc1` yielded a survival of 83%.
Work on `COc1cc(C(=O)Nc2ccc3nc(SCc4ccc(C)cc4)sc3c2)cc(OC)c1OC` yielded a survival of 113%.
For `CN(C(=O)CSc1nc2ccccc2n1Cc1cccc(C(F)(F)F)c1)c1ccccc1`, the survival was 87%.
`Cc1ccc(Nc2c(-c3cc(Br)ccc3F)nc3cc(C)ccn23)cc1` was tested, and the survival was 0% (active).
`CCCCOc1ccc(S(=O)(=O)N2CCN(c3ccccc3OCC)CC2)cc1` was tested, and the survival was 112%.
With `CN(C)CCNC(=O)c1ccc(-n2c(-c3ccccc3)cc3c2CCCCC3)cc1` the survival was 17%.
In the case of `COc1ccccc1-c1cc(C(=O)Nc2sc3c(c2C#N)CCCC3)no1`, the survival is reported as 140%.
Work on `O=S(=O)(c1ccc2nc(N3CCN(c4cccc(Cl)c4)CC3)ccc2c1)N1CCCCC1` yielded a survival of 55%.
`CCc1ccc(-n2cnc3cc(C(=O)NCc4ccc(C)cc4)ccc32)cc1` showed a survival of 65%.
For `COc1ccc(Nc2nc(N)nc(CSc3nc4cc(OC)ccc4s3)n2)cc1`, the survival was 8% (active).
Work on `CC(C)(CO)NC(=O)c1cc(-c2ccc(Cl)cc2Cl)on1` yielded a survival of 123%.
`CC1=C(C(=O)Nc2cccc(C)c2C)C2(CCCCC2)OC1=O` showed a survival of 74%.
In the case of `CCC(=O)OCCCNc1nc(-c2ccc(Cl)cc2)nc2ccccc12`, the survival is reported as -2% (active).
With `COc1ccc(N2CC(NC(=O)c3cc4ccccc4o3)CC2=O)cc1OC` (centres undefined) the survival was 70%.
`COCCn1c(Cc2ccccc2)nnc1SCC(=O)N(C)C` gave a survival of 100%.
`Cc1cccc(CN2CCC(CNC(=O)c3c(C)oc4ncnc(N5CCCCC5)c34)CC2)c1` was tested, and the survival was 98%.
With `CCN(CC)C(=O)CSc1nc2cc3c(cc2c(=O)n1CCCCCC(=O)NCc1ccc(OC)cc1)OCO3` the survival was -3% (active).
